Out of some 52,000 compounds screened, about 4,300 (8.3%) were called active. The sample holds actives, similar compounds and a random draw of the others, so the mix is not that of the screen. A number with no mark means an inactive call. No stated cut-off is given here; in the data, active means survival mostly below about 52% (no sharp cut-off); inactive means mostly above about 56%.
The molecules below were run on DeltatarO mutant (assay: growth inhibition of S. aureus wild type versus tarO mutant, primary screen, teichoic acid synthesis inhibitors, RN4220, OD600 (AID 463173)). Conditions: OD600, 18 h, hits give low values, screened at 18.75 µg/mL (by protocol).

Row | Structure (SMILES) | survival
1 | Cc1ccc(-n2nc(C(=O)N3CCN(c4ccccc4)CC3)c(=O)n(C)c2=O)cc1 | 124%
2 | COc1ccc(CNC(=O)CCS(=O)(=O)c2cc(Br)cc3c2N(C(C)=O)C(C)C3)cc1 (stereo not given) | 92%
3 | COc1ccc(NC(=O)Cn2c(=O)n(Cc3nc(-c4ccccc4)no3)c(=O)c3cc4c(cc32)OCO4)c(OC)c1 | 94%
4 | COc1cc(CNc2ccc3[nH]c(=O)[nH]c3c2)cc(Cl)c1OCc1ccc(F)cc1 | 76%
5 | Cc1ccc(Cl)cc1NC(=O)C(C)n1nc(-c2ccccc2)ccc1=O (stereo not given) | 20% (active)
6 | CC(CN=CC1=C(O)CC(C)(C)CC1=O)N=CC1=C(O)CC(C)(C)CC1=O (stereo not given) | 101%
7 | CCOC(=O)c1ccccc1NC(=O)COc1cc(=O)n(CC)c2ccccc12 | 53%
8 | Cc1cc(C)c(C(=O)Nc2ccccc2)c(SCC(=O)Nc2ccc(Br)cc2C)n1 | 38% (active)
9 | COc1ccc(CCNC(=O)c2ccc3c(c2)CCN3S(C)(=O)=O)cc1 | 82%
10 | CCc1nn(CC(=O)N2CCN(c3cccc(C)c3C)CC2)c(=O)c2cc3sccc3n12 | 134%
11 | Cc1ccc(Nc2c(-c3cccnc3)nc3ccc(Cl)cn23)cc1 | 83%
12 | CCN1C(=O)C2(c3ccccc31)c1c(oc3ccccc3c1=O)C(=O)N2CCOC (stereo not given) | 67%
13 | COc1ccc(CN(Cc2ccco2)c2cnc(S(C)(=O)=O)nc2C(=O)Nc2ccc(C)c(Cl)c2)cc1 | 47%
14 | COc1ccc(C(=O)Nc2nnc(S(=O)(=O)N3CCOCC3)s2)cc1 | 99%
15 | CCn1c(C(=O)N2CCC(C(=O)N3CCN(c4cc(C)ccc4C)CC3)CC2)cc2sccc21 | 51%
16 | COc1cccc(C(=O)Nc2ccc(-c3nc4ccccc4s3)cc2Cl)c1 | 72%
17 | CCn1cc(C(=O)NCCCOC)c(=O)c2cc(S(=O)(=O)N3CCCC3)ccc21 | 92%
18 | O=C(CN(c1ccc2c(c1)OCCO2)S(=O)(=O)c1ccccc1)NC1CC1 | 75%
19 | CCOc1cc(CNc2ccc(O)cc2)cc(Br)c1OCc1ccccc1 | 3% (active)
20 | O=C(NCCc1nc2ccccc2n1Cc1ccc(F)cc1)c1ccco1 | 47%
21 | CCOc1ccc(NC(=O)CCS(=O)(=O)c2ccc(Br)s2)cc1 | 82%
22 | Cc1ccc(-c2c(CN3CCN(c4cccc(C)c4C)CC3)csc2C)cc1 | 21% (active)
23 | COc1ccc(NC(=O)c2csc3c2CCCCC3)cc1 | 70%

Row | Structure (SMILES) | survival
24 | Cc1ccc(-n2ncc3c(NCCCc4ccccc4)ncnc32)cc1 | 89%
25 | O=c1c2cn[nH]c2nc(SCc2cccc(Br)c2)n1-c1ccc(Cl)cc1 | 122%
26 | O=C(NCC(c1cccnc1)N1CCc2ccccc2C1)C(=O)Nc1ccccc1F (stereo not given) | 75%
27 | COC(=O)CN1C(C(=O)c2ccccc2)=C(OC(=O)c2ccccc2)c2ccccc2S1(=O)=O | 49%
28 | CC(C(=O)Nc1cccc(C#N)c1)n1nc(-c2ccccc2)c2c(c1=O)CCCC2 (stereo not given) | 20% (active)
29 | COc1ccccc1Nc1c2c(nc3ccc(NC(=O)c4ccccc4F)cc13)CCCC2 | 82%
30 | COc1ccc(-c2noc(CCC(=O)N(C)c3ccccc3C)n2)cc1 | 80%
31 | CC(C)(C)OC(=O)N1CCC(c2nnc(SCc3ccccc3Cl)o2)CC1 | -1% (active)
32 | COc1ccc(CNC(=O)c2cnc(N3CCCC3)nc2C)cc1 | 71%
33 | O=C(CCS(=O)(=O)c1nc(-c2cccs2)cc(C(F)(F)F)n1)Nc1ccc(Br)cc1 | 61%
34 | COc1cc(-c2ccno2)ccc1S(=O)(=O)N1CCN(c2ccc(F)cc2)CC1 | 67%
35 | Cc1oc(-c2ccc(Cl)cc2)nc1CN1CCC(C(=O)NCCCN2CCN(c3cccc(Cl)c3)CC2)CC1 | 42% (active)
36 | Cn1c(=O)c2[nH]c(=S)[nH]c2n(C)c1=O | 103%
37 | CCOC(=O)c1ccccc1NC(=O)CSc1nc2ccncc2[nH]1 | 85%
38 | COc1ccc(/C=C(\C#N)c2nc3ccccc3n2C)c(OC)c1 | 29% (active)
39 | Cc1c(NC(=O)c2nc3ccccc3nc2N2CCCCC2)cccc1[N+](=O)[O-] | 100%
40 | CCc1ccccc1NC(=O)Cn1c(=O)n(Cc2ccc(OC)cc2)c(=O)c2oc3ccccc3c21 | 70%
41 | CC(C)Sc1ncc(Cl)c(C(=O)Nc2ccc(S(=O)(=O)Nc3ncccn3)cc2)n1 | 50%
42 | CCOc1ccc2nc(N3CCC(C(=O)Nc4ccccc4CC)CC3)sc2c1 | 70%
43 | CCc1ccc(C2c3c(-c4cc(C)ccc4O)n[nH]c3C(=O)N2Cc2cccnc2)cc1 (stereo not given) | 61%
44 | COCCNC(=O)CCn1nc(-c2ccc(Cl)cc2)c2ccccc2c1=O | 77%
45 | CCOC(=O)c1cnc2c(OC)cccc2c1N1CCN(c2ccccc2F)CC1 | 1% (active)
46 | CCCCN(CC)CCCNC(=O)c1cn(CC(C)C)c(=O)c2c1c1ccccc1n2C | 115%

Row | Structure (SMILES) | survival
47 | CCOC(=O)c1ccc(NC(=O)Cn2nc(SC)c(S(=O)(=O)c3ccc(Cl)cc3)c2N)cc1 | 99%
48 | COc1ccccc1N1CCN(c2ncc3c(n2)CCN(Cc2ccccc2F)C3)CC1 | 89%
49 | Cc1ccccc1C(=O)Nc1nnc(S(=O)(=O)N2CCc3ccccc32)s1 | 95%
50 | COCCN1Cc2cccc(C(=O)Nc3ccc(Cl)cc3Cl)c2C1=O | 59%
51 | COc1ccc(NC(=O)C2=C(C)Nc3nc(SCc4ccccc4C)nn3C2c2ccc(Br)cc2)cc1 (stereo not given) | 80%
52 | Clc1ccc(OCc2nc(-c3ccc(-n4cccc4)cc3)no2)cc1 | 163%
53 | Cc1cc(C)c(NC(=O)Cc2csc(C)n2)c(Cl)c1 | 48%
54 | COc1ccc(NC(=O)CSc2nnc(-c3nonc3NC(C)=O)n2C)cc1Cl | 55%
55 | CCCNC(=O)C(C)n1nc(C)c2c(C)n(-c3ccccc3)nc2c1=O (stereo not given) | 102%
56 | Cc1nn(-c2ccccc2)c2sc(C(=O)Nc3ccc(Br)cc3)cc12 | 26% (active)
57 | Cc1ccccc1Cn1c(C)c(CNCc2ccccc2)c(C(=O)O)c1C | 84%
58 | COc1ccc(-c2nc(CSCC(=O)NCc3ccccc3Cl)c(C)o2)cc1OC | 46% (active)
59 | Cc1ccc(N(C)C(=O)Cn2ncc3c([nH]c4ccccc43)c2=O)cc1C | 37% (active)
60 | CCN(C(=O)c1cn(CC(C)C)c(=O)c2cc(OC)c(OC)cc12)c1cc(OC)ccc1OC | 55%
61 | O=C(NCCc1ccccc1)C1CCN(Cc2cc3ccccc3n2Cc2ccccc2)CC1 | 79%
62 | CCOc1cccc(C2Nc3ccccc3-c3cc(C)nn32)c1O (stereo not given) | 195%
63 | COc1ccccc1-c1noc(-c2ccc(NC3CCCC3)c([N+](=O)[O-])c2)n1 | 43% (active)
64 | C=C(C)Cn1c(SCC(=O)c2ccccc2)nc2sc3c(c2c1=O)CCCC3 | 69%
65 | CCN(CC)CCNC(=O)c1ccc(-n2c(-c3ccccc3)cc3c2CCCC3)cc1 | 8% (active)
66 | Cc1c(C)c2cc3c(c(C)c2oc1=O)OCN(CCc1ccccc1)C3 | 77%
67 | CCC(Sc1nc2ccccc2c2nc(-c3ccccc3)nn12)C(=O)Nc1cccc(OC)c1 (stereo not given) | 94%
68 | COc1ccc(Cn2c(=O)n(-c3ccc(C)cc3)c(=O)c3c2c2cc(C)ccc2n3C)cc1 | 100%
69 | C/C=N/NC(=O)CSc1nc2ccccc2s1 | 96%

Row | Structure (SMILES) | survival
70 | Cc1cc(NC(=O)CCS(=O)(=O)c2cc(Br)cc3c2N(C(=O)C2CC2)CC3)ccc1Br | 83%
71 | COc1ccc(-c2nc3cc(C(C)C)ccc3o2)cc1NC(=O)c1ccccc1[N+](=O)[O-] | 50%
72 | CCOc1ccc(NC(=O)CCc2c(C)nc3nc(-c4cc(OC)cc(OC)c4)nn3c2C)cc1 | 78%
73 | Cc1sc2c(c1C)c(=O)n(-c1ccc(Cl)cc1)c(=O)n2Cc1cc(=O)n2cc(Br)ccc2n1 | 76%
74 | COc1ccccc1N(CC(=O)NCCSCc1ccccc1)S(=O)(=O)c1ccc(C)cc1 | 41% (active)
75 | COc1ccc(NC(=O)c2cn(CC(C)C)c(=O)c3cc(OC)c(OC)cc23)cc1Cl | 50%
76 | O=C(NCc1ccc2c(c1)CCN2C(=O)c1ccccc1)c1ccccc1 | 79%
77 | CN(C)c1ccc(CN(CC2CCCO2)C(=O)COc2ccc(Cl)cc2)cc1 (stereo not given) | 59%
78 | O=C(O)c1ccccc1NC(=O)N1c2ccccc2Sc2ccccc21 | 40% (active)
79 | CC(C)(C)c1ccc(OCC(=O)N2CCC(c3nc4ccccc4s3)CC2)cc1 | 84%
80 | COc1cccc(-n2c(C)nc3cc(C(=O)O)ccc32)c1 | 177%
81 | O=C(NC1CC(=O)N(c2ccc(F)cc2)C1)c1ccc2c(c1)OCO2 (stereo not given) | 75%
82 | Cc1cccc(NC(=O)N2CCC(CN3CCc4ccccc4C3)CC2)c1C | -2% (active)
83 | Cc1ccc(CN2CCSc3ccc(C(=O)N4CCN(c5ccc(Cl)cc5)CC4)cc32)cc1 | 72%
84 | Cc1cc2oc(C(=O)Nc3c(C(=O)Nc4ccccc4)oc4ccccc34)cc(=O)c2cc1C | 106%
85 | CCOc1ccccc1NC(=O)N1CCN(S(=O)(=O)c2ccc3c(ccn3C)c2)CC1 | 76%
86 | CN(C)S(=O)(=O)c1ccc(NC(=O)CNCc2ccco2)cc1 | 97%
87 | CC(=O)c1cccc(NC(=O)Cn2c(=O)c(CNc3ccc(C)cc3)cc3cc4c(cc32)OCCO4)c1 | 91%
88 | O=C1CCC(=O)N1c1ccccc1 | 98%
89 | CCOC(=O)c1ccc(NC(=O)c2c(NCc3cccs3)sc3c2CCCC3)cc1 | 78%
90 | COC(=O)c1ccccc1NC(=O)c1ncoc1-c1ccco1 | 62%

Reference: PubChem BioAssay AID463173 (ICCB-Longwood Screening Facility, Harvard Medical School, 2010)
